TNAP inh Pi: human TNAP inhibition, phosphate detection. 21,000 tested, under 10 active. inhibition, % at 20 µM. purified TNAP, pNPP, malachite green phosphate absorbance. P05186. AID 614
Target sequence (P05186 whole entry, looked up): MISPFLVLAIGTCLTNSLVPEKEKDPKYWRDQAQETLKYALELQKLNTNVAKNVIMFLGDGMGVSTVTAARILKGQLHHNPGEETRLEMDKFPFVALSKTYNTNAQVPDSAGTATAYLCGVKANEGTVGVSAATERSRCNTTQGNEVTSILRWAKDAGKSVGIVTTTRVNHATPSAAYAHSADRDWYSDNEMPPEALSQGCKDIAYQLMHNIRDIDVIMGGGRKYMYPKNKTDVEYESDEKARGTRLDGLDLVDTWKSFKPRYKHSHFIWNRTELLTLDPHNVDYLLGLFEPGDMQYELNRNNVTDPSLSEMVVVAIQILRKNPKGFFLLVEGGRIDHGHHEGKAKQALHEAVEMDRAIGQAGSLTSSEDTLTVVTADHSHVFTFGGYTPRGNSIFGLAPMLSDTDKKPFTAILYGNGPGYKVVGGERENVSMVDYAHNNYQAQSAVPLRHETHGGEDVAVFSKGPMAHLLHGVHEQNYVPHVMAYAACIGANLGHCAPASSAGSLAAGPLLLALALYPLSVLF
TNAP pNPP inh: inhibitors of human tissue-nonspecific alkaline phosphatase; purified TNAP, pNPP hydrolysis, absorbance 405 nm; inhibition, % at 20 µM; P05186; 21,000 tested, under 10 active; AID 615
Each line names hits and unclear results; the compound was inactive in the other large screens. The list is a sample of the results.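 How the source made its calls: active means inhibition above 50% at the 20 µM single-dose screen; inactive means the rest.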

Cc1ccc(NCc2nnc(SCC(=O)c3ccccc3)n2Cc2ccco2)c(C)c1	none
Cn1c(Cn2cnc3ccccc32)nnc1SCc1ccccc1	none
Cc1cc2nc(NC3=NCN(Cc4cccnc4)CN3)nc(C)c2cc1C	none
Cc1cccc(Cn2c(=O)c3c(nc4n3CCCN4Cc3ccccc3)n(C)c2=O)c1	none
OCc1nn2c(c1Br)NC(c1ccccc1)CC2C(F)(F)F (stereo not given)	none
O=S(=O)(/C=C/c1ccccc1)Nc1ccc2c(c1)OCO2	none
COc1cc(C2c3c(oc4ccccc4c3=O)C(=O)N2Cc2ccncc2)ccc1O (stereo not given)	none
O=C(Nc1ccc(NC(=O)C2CC2)nc1)c1ccncc1	none
CC(=O)C1=C(C)Nc2ncnn2C1c1ccc(Cl)cc1 (stereo not given)	none
Cc1cc(NC(=O)Cn2nc(-c3ccccc3F)ccc2=O)ccc1-n1cnnn1	none
COCC(=O)N(C)C1(c2nnnn2CCOC(=O)Nc2cccc3ccccc23)CCCC1	none
O=C1CC(NC23CC4CC(CC(C4)C2)C3)C(=O)N1c1ccc2c(c1)OCO2 (stereo not given)	none
CCOC(=O)c1[nH]c2ccc(OC)cc2c1NC(=O)CCN1CCCC(C)C1 (stereo not given)	none
CCc1nnc(NC(=O)CSc2ncc(-c3ccccc3)n2CC)s1	none
CC(C)n1cc(/C=C(\C#N)S(=O)(=O)c2ccccc2)c2ccccc21	none
COc1ccc(NC(C)=O)cc1NC(=O)CSc1nc2ncccc2[nH]1	none
N#Cc1cc2c(nc1SCc1ccncc1)CCC2	none
c1ccc(Nc2cc(-c3ccccc3)nc3ncnn23)cc1	none
CCN(CC)CCCN1C(=O)C(=O)/C(=C(/O)c2ccccc2)C1c1ccccn1 (stereo not given)	none
CC12C(=O)N(c3nccs3)C(=O)C1C1C=CC2C1 (stereo not given)	none
CN(C1=NC(=O)C(CC(=O)Nc2ccc(Br)cc2)S1)c1ccc(O)cc1 (stereo not given)	none
CC(C)OC(=O)c1c2nc3ccccc3nc2n2c1[nH]c(=O)c1ccccc12	none
CCCc1cc(=O)[nH]c(SCC(=O)c2cc(C)n(C(C)COC)c2C)n1 (stereo not given)	none
CC1(C)CN=C(N2CCN(C3=NCC(C)(C)S3)CC2)S1	none
O=C(c1ccco1)N1CCN(CC(O)COc2ccc3oc4ccccc4c3c2)CC1 (stereo not given)	none
COCCn1c(SCc2ccc(C(=O)OC)o2)nc2cc(Cl)ccc2c1=O	none
Cn1c(NCc2ccco2)nc2c1c(=O)n(Cc1ccc(Cl)c(Cl)c1)c(=O)n2C	none
O=C(CCn1nnc(-c2cccs2)n1)NC1CCCCC1	none
CCn1c(=O)c(C(=O)Nc2nc3ccccc3[nH]2)c(O)c2ccccc21	none
Cc1cc(N2CCN(C3CCCC3)CC2)n2nc(C)c(-c3ccccc3)c2n1	none
COc1cccc(NC(=O)N(Cc2cc3cc(C)cc(C)c3[nH]c2=O)CC2COCCO2)c1 (stereo not given)	none
c1ccc(CNn2nnnc2-c2ccccc2)cc1	none
CCn1c2ccccc2c2nnc(SCC(=O)NC(CC(C)C)C(=O)OC)nc21 (stereo not given)	none
CCOc1cc(C2NC(=O)NC(C)=C2C(=O)OCc2ccccc2)ccc1O (stereo not given)	none
O=C(NCCCn1ccnc1)C(Cc1ccccc1)N1C(=O)c2ccccc2C1=O (stereo not given)	none
COc1cc(C2C(C#N)=C(N)Oc3cc(C)n(Cc4ccccn4)c(=O)c32)cc2c1OCO2 (stereo not given)	none
Cc1ccc(-c2nnc3n2N=C(c2ccccc2Br)CS3)cc1	none
O=C(Cc1cccs1)Nc1cccnc1	none
O=C(CN1CCC(O)(c2ccccc2F)CC1)NCCc1c[nH]c2ccccc12	none
CCc1ccccc1NC(=O)Cn1nnc(-c2cccnc2)n1	none
CCC(NC(=O)NCc1cccnc1)(C(F)(F)F)C(F)(F)F	none
C=CCN(C)CCCNC(=O)/C=N/O	none
C=CCn1c(SCC(=O)c2ccc(NS(=O)(=O)c3ccccc3)cc2)nnc1-c1cccs1	none
Cc1ccc(NC(=O)N2CCCC2C(=O)NCCc2ccccc2)cc1 (stereo not given)	none
COc1cc(C)c(Br)cc1S(=O)(=O)N1CCCC1	none
O=C1NC2CCCCC2NC1CC(=O)N1CCN(c2ccccc2)CC1 (stereo not given)	none
COc1ccccc1CNC(=O)CN(C)CC(=O)Nc1cccc(F)c1	none
COC(=O)C1=C(N)Oc2cc(C)n(CCN3CCOCC3)c(=O)c2C1c1cccnc1 (stereo not given)	none
C=C(C)n1c(=O)[nH]c2ccccc21	none
C[C@@H]1CCC[C@H](C)N1NC(=O)c1ccc(Cl)c(S(N)(=O)=O)c1	none
Cc1cccc(NC(=O)Cn2c(C)c(C#N)c3ccccc32)c1C	none
OCCN1CCOCCN(CCO)CCOCC1	none
O=C(Nc1ccccc1)N1CCCC(c2nc(-c3cccs3)no2)C1 (stereo not given)	none
CCCc1ccc(OCc2ccc(C(=O)N3CCN(c4ccccn4)CC3)o2)c(OC)c1	none
Cc1cc(C(=O)NCCCn2ccnc2)sc1-c1ccccc1	none
O=C1NCC2=C1C(c1ccc(Br)cc1)Nc1ccccc1N2 (stereo not given)	none
COc1ccc(CNC(=O)C2CC(=O)N(c3ccc(OCC(=O)N4C(C)CCCC4C)cc3)C2)cc1 (stereo not given)	none
COc1ccccc1NC(=O)c1cc(Sc2nncn2C)nc2ccccc12	none
c1ccc(Cc2nn3c(-c4ccncc4)nnc3s2)cc1	none
Cc1nc(NC(=O)CSc2nnnn2Cc2ccccc2)sc1C	none
CCn1c(SCC(=O)N2CCN(c3ccccc3F)CC2)nnc1-c1ccoc1C	none
Cc1[nH]nc2c1C(CCc1ccccc1)C(C#N)=C(N)O2 (stereo not given)	none
CSc1nsc(SCc2ccc(F)cc2)n1	none
COc1ccc(Cl)cc1NC(=O)c1cccnc1	none
CC1(c2cccs2)CC(c2cccs2)=C(C#N)C(=O)N1 (stereo not given)	none
O=c1cc(NCc2ccco2)c2ccccc2o1	none

From PubChem
